Inconclusive results are not listed. Entries that show only a call come without a potency. Active and inactive are the calls of the source. Calls follow the shape of the full dose curve.

A short description of the experiment: qHTS for Inhibitors of Cell Surface uPA Generation: Wild-type Protective Antigen (WT-PrAg) Counterscreen for Cherry-picked Compounds. Particulars: cells, WT protective antigen toxicity counterscreen; series mostly up to 115 µM. On the technique in general: Quantitative high-throughput screening tests each substance at several concentrations.
With `O=C(c1cc(COc2c(F)cccc2F)on1)N1CCc2ccccc2C1`, the Potency entry was “inactive”.
As to `O=C(c1cccc(F)c1)N1CCN(Cc2cccc(Br)c2)CC1`, the Potency entry was “inactive”.
To `NC(=O)CC[C@H](NC(=O)c1ccc(F)cc1)C(=O)OCC(=O)Nc1c(F)c(F)c(F)c(F)c1F` belongs “inactive”; to `Cc1nc(N2CCN(c3ccc(Cl)cc3)CC2)[nH]c(=O)c1C`, “inactive”.
To `COc1ccc(Nc2nc(-c3ccccc3)c(C(=O)Nc3cccnc3)s2)cc1` belongs “inactive”; to `COc1ccc(C(=O)NNC(=O)Cc2ccc(Cl)cc2)cc1`, “inactive”.
For `O=C(Nn1cnnc1)c1ccc(Cl)cc1` the value was “inactive”; for `COc1cc(C2/C(=C(\O)c3ccc4c(c3)CC(C)O4)C(=O)C(=O)N2CC2CCCO2)cc(OC)c1OC` (centres undefined), “inactive”; for `CCC(NC(=S)NCc1ccc(F)cc1)c1ccccc1` (centres undefined), “inactive”.
As to `Cn1cnc([N+](=O)[O-])c1Sc1ccc(Br)cc1`, the Potency result was “inactive”.
For `CSc1nc(-c2ccccc2)nc(C(Cl)Cl)n1` the value was “inactive”; for `CCCCOc1ccc(S(=O)(=O)N2CCCCC2)cc1`, “inactive”.
For `Cc1ccc(C(O)(COC(=O)C(C)C)COC(=O)C(C)C)c(O)c1` the value was “inactive”.
To `CC1CCN(C2=C(NS(=O)(=O)c3ccc(Br)cc3)C(=O)c3ccccc3C2=O)CC1` belongs “inactive”.
For the molecule `COCCNS(=O)(=O)c1cc(OC)c(C)cc1C`, the Potency entry is “inactive”.
To `COc1ccc(NC(=O)CC(C)CC(=O)NCc2ccccc2)c(OC)c1` (centres undefined) belongs “inactive”.
For `CCCCN(CC(=O)NCc1ccc(F)cc1)C(=O)c1ccco1`, the Potency entry was “inactive”.
For `Cn1c(SCC(=O)NNC(=O)c2ccc(Br)cc2)nnc1-c1cccnc1` the value was “inactive”; for `Cc1ccc(C23CC4CC(CC(C(=O)NN)(C4)C2)C3)cc1`, “inactive”.
